Source: PubChem BioAssay AID1159580 (chemical genetic matrix, 2015)
The whole screen tested about 5,500 compounds, of which about 2,000 (36%) were called active. Roughly 18% stayed inconclusive and do not appear here. No stated cut-off is given here; in the data, active means normalized growth mostly below about 0.91 (no sharp cut-off); inconclusive means no clear call, values can overlap the other calls; inactive means mostly above about 0.92. The list shows a part of the results.

Assay: chemical genetic growth profiling, strain panel (AID 1159580);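 further: tested at 20 µM; growth read once vehicle control cultures reached saturation at 30 °C; 1 = growth at the plate median or of vehicle wells; lower values mean less growth of the strain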
Settings: S. cerevisiae deletion strains, growth OD
[1] = locus YAL013W, strain DEP1, active compounds read low
[2] = locus YDR150W, strain NUM1, active compounds read low
[3] = locus YGR078C, strain PAC10, active compounds read low
[4] = locus YJR075W, strain HOC1, active compounds read low
[5] = locus YMR263W, strain SAP30, active compounds read low
[6] = locus YNL153C, strain GIM3, active compounds read low

Measured: normalized growth

NC(Cc1ccc(N(CCCl)CCCl)cc1)C(=O)O (configuration not stated)
inactive: [1] 0.981 | locus YAL040C, strain CLN3, active compounds read low 0.995 | locus YCL061C, strain MRC1 (second series), active compounds read low 0.996 | [2] 1.01 | locus YDR363W, strain ESC2, active compounds read low 0.986 | locus YER002W, strain NOP16, active compounds read low 0.974 | [3] 0.976 | [4] 1 | [5] 0.997 | locus YMR307W, strain GAS1, active compounds read low 1 | [6] 1.04 | locus YNL175C, strain NOP13, active compounds read low 0.977 | locus YNL197C, strain WHI3, active compounds read low 0.983 | locus YNL224C, strain SQS1, active compounds read low 1.01 | locus YOR083W, strain WHI5 (second series), active compounds read low 0.993

O=C(O)CSCc1ccccc1
inactive: [1] 1.01 | locus YBR229C, strain ROT2, active compounds read low 1 | locus YCL061C, strain MRC1, active compounds read low 0.991 | locus YDL101C, strain DUN1, active compounds read low 1.02 | locus YDL134C, strain PPH21, active compounds read low 0.986 | [2] 0.98 | locus YEL061C, strain CIN8, active compounds read low 1.01 | [3] 0.976 | locus YHR030C, strain SLT2, active compounds read low 1.07 | locus YHR087W, strain rtc3, active compounds read low 0.99 | locus YJR043C, strain POL32, active compounds read low 1.03 | [4] 0.971 | locus YLR039C, strain RIC1, active compounds read low 1.07 | locus YLR058C, strain SHM2 (second series), active compounds read low 0.993 | locus YLR085C, strain ARP6, active compounds read low 1.03 | locus YLR262C, strain YPT6, active compounds read low 1.04 | locus YML094W, strain GIM5, active compounds read low 1.03 | locus YMR219W, strain ESC1, active compounds read low 0.997 | [5] 1 | locus YNL128W, strain TEP1, active compounds read low 0.986 | [6] 0.997 | locus YNL298W, strain CLA4 (second series), active compounds read low 1.05 | locus YNL322C, strain KRE1, active compounds read low 0.991 | locus YNR030W, strain Alg12, active compounds read low 1.02 | locus YPL055C, strain LGE1, active compounds read low 0.958 | locus YPL241C, strain CIN2, active compounds read low 1 | locus YPR135W, strain CTF4, active compounds read low 0.976
